hcDAF-12 act = H. contortus DAF-12 nuclear receptor activators, primary screen, cell-based, luminescence, HEK293, lit1-tk-luc reporter | activation, % at 6.8 µM | 370,000 compounds, 1.4% hits | HEK293 hcDAF-12 lit1-tk-luc reporter; 0% DMSO, 100% Δ7-dafachronic acid | AID 652067, 2013;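 active = activation above the mean of all tested compounds plus 3 SD, cut at about 5.5% in these data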
ssDAF12 agonist = S. stercoralis DAF-12 nuclear receptor activators, primary screen, cell-based, luminescence, HEK293, GRIP1 co-expression, lit1-tk-luc | HEK293 ssDAF-12/GRIP1 lit1-tk-luc reporter; % of 3 µM dafachronic acid response | activation, % at 6.8 µM | 370,000 compounds, 1% hits | AID 652126, 2013;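 active = activation above the mean over all tested compounds plus 3 SD, cut at about 0.9% in these data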
DAX1 inh-1 = DAX1 (NR0B1) inhibitors on StAR promoter, primary screen, cell-based, luminescence, SF-1 (NR5A1), full-length DAX-1; HEK293T StAR-luciferase reporter, SF-1/DAX-1 repression relief; inhibition, % at 6.8 µM; 370,000 compounds, 1.1% hits;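 active = inhibition above the mean over all tested compounds plus 3 SD, cut at about 3.6% in these data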;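 note: higher inhibition means more luminescence from relief of DAX-1 repression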
hgDAF-12 ag = H. glycines DAF-12 receptor agonists, primary screen, cell-based, luminescence, HEK293, GAL4 fusion, UAS-luciferase. Nuclear hormone receptor DAF-12 (Heterodera glycines), GAL4 fusion. HEK293 GAL4-hgDAF12 UAS-luciferase reporter, agonist luminescence; normalized to butyrate control. activation, % at 6.8 µM. 370,000 compounds, 1.8% hits. AID 687014, 2013;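 active = activation above a cutoff set at the mean of all screened compounds plus 3 SD, cut at about 10% in these data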
DAX1 inh-2 = DAX1 (NR0B1) inhibitors, primary screen, cell-based, HEK293, Gal4-DAX1, luciferase luminescence; HEK293 Gal4-DAX1 luciferase reporter; 340,000 compounds, 0.99% hits; inhibition, % at 6.75 µM;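 active = inhibition above the mean over all tested compounds plus 3 SD, cut at about 4.2% in these data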;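 note: inhibition shows as a rise in luminescence from relieved DAX1 repression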
Target sequence (P51843 207-470 limits assumed): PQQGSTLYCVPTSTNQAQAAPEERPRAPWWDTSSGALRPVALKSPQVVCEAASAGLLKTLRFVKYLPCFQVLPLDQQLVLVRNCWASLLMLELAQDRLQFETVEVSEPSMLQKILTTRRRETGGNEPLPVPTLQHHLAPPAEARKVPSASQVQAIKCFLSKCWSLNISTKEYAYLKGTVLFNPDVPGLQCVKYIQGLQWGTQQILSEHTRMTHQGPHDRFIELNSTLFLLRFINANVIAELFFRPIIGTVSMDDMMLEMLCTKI
DAX1 inh confirm = DAX1 (NR0B1) inhibitors relieving SF-1 repression, confirmation, cell-based, luminescence, HEK293T, full-length DAX-1, SF-1 activated StAR promoter. shares compounds with DAX1 inh-1. HEK293T StAR-promoter luciferase reporter, SF-1/DAX-1 repression. inhibition, % at 6.8 µM. 2,400 compounds, 87% hits. AID 652134, 2013;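 active = inhibition above the average of every tested compound plus 3 SD, cut at about 3.8% in these data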
SF1 AF2mut Luc = StAR reporter signal changes without DAX1, counter-screen for DAX1 inhibitor project, cell-based, luminescence, AF-2 mutant SF-1, transactivation. shares compounds with DAX1 inh-1. HEK293 StAR-luciferase, SF-1 AF2 mutant. inhibition, % at 6.8 µM. 2,400 compounds, 78% hits;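 active = inhibition above the mean of all tested compounds plus 3 SD, cut at about 3% in these data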
Of the large screens only hits and unclear results are named; the others gave an inactive call (follow-up assays come after a bar, where shown). A selection: hits, their analogues and other compounds. The true share with any hit is near 4.1%.

COC(=O)[C@]12C[C@H](CC(=O)NCC34CC5CC(CC(C5)C3)C4)C(=O)N(Cc3ccco3)C1=C[C@H](C1CCCC1)O[C@@H]2C	none (no result: DAX1 inh-2)
COc1ccc2cc(CCNC(=O)c3ccco3)c(=O)[nH]c2c1	DAX1 inh-1 6.0, hgDAF-12 ag 11.4 | DAX1 inh confirm 9.4 | SF1 AF2mut Luc 5.8
C/C(=N\NC(=O)c1ccc(Cl)cc1)c1cccnc1	none
CC(C)(C)OC(=O)N1CCC(C(=O)Nc2ccc3c(c2)CCC3)CC1	DAX1 inh-1 4.7, hgDAF-12 ag 12.2 | DAX1 inh confirm 4.7 | SF1 AF2mut Luc inactive
CC(C)CCn1c(=O)c2sccc2n2c(CCCC(=O)N3CCC(N4CCCCC4)CC3)nnc12	DAX1 inh-1 4.7 | DAX1 inh confirm 4.6 | SF1 AF2mut Luc 4.1
O=C(CCC1N=C2c3ccccc3N=C(SCC(=O)NCC3CCCO3)N2C1=O)NCc1ccc(F)cc1 (stereo unspecified)	none
Cc1cccc(C(=O)CC(=O)c2cc(Cl)ccc2O)c1	none (no result: hcDAF-12 act, ssDAF12 agonist, DAX1 inh-1, hgDAF-12 ag)
CC(C)(C)c1ccc(C(=O)Nc2nnc(SCC(=O)NCC3CCCO3)s2)cc1 (stereo unspecified)	DAX1 inh-1 11.3 | DAX1 inh confirm 8.9 | SF1 AF2mut Luc 6.1
C/C(=N\NC(=O)c1ccccc1)c1ccc(NC(=O)c2cccs2)cc1	none
Cc1ccc2nc(-c3cccc(Br)c3)c(Cc3ccccc3C(F)(F)F)n2c1	DAX1 inh-1 5.1 (no result: DAX1 inh-2) | DAX1 inh confirm 4.0 | SF1 AF2mut Luc 4.2
O=C(NC(=S)Nc1ccc2ncccc2c1)c1ccccc1	DAX1 inh-1 4.8, hgDAF-12 ag 11.8 | DAX1 inh confirm 7.7 | SF1 AF2mut Luc 5.8
COc1ccc(Cn2ccc3ccc(-c4ccc5ccn(C(=O)c6ccccc6OC)c5c4)cc32)cc1	none (no result: DAX1 inh-2)
CC(=O)c1ccc(-c2c(CCO)sc3ccccc23)cc1	DAX1 inh-1 5.7 (no result: DAX1 inh-2) | DAX1 inh confirm inactive | SF1 AF2mut Luc 3.0
CCN(CC)S(=O)(=O)c1ccc(NC(=O)CCN2C(=O)C3CC=CCC3C2=O)cc1 (stereo unspecified)	DAX1 inh-1 5.2 | DAX1 inh confirm inactive | SF1 AF2mut Luc inactive
Cc1cccc(NC(=O)CCS(=O)(=O)c2ccccc2)c1C	none (no result: DAX1 inh-2)
COc1cc(C(=O)N/N=C(\C)c2ccc(NC(=O)Cc3ccccc3)cc2)ccc1O	ssDAF12 agonist 1.1, DAX1 inh-1 6.9 | DAX1 inh confirm 6.2 | SF1 AF2mut Luc 4.2
CNC(=O)Cc1csc2ccc(C)cc12	none
CC(=O)c1cccc(NC(=O)CN2C(=O)NC(C)(C)C2=O)c1	none
O=C(OCC#CCSc1nnc(-c2ccc3ccccc3c2)o1)c1cccs1	none (no result: DAX1 inh-1, DAX1 inh-2)
Cc1ccc(Cn2cc(CN(C(C)(C)C)S(=O)(=O)c3ccc(F)cc3Br)nn2)cc1	none (no result: DAX1 inh-2)
CCOc1ncccc1C(=O)NCC(c1ccccc1)N(C)C (stereo unspecified)	DAX1 inh-1 5.1 | DAX1 inh confirm 8.1 | SF1 AF2mut Luc 4.0
COCCCNC(=S)N1CCN(S(C)(=O)=O)CC1	none
CCc1ccc(NC(=O)Nc2ccon2)cc1	DAX1 inh-1 4.6 | DAX1 inh confirm 5.6 | SF1 AF2mut Luc 5.4
CCCn1c2ccccc2c2cnn(CC(=O)NCCCN3C(C)CCCC3C)c(=O)c21 (stereo unspecified)	DAX1 inh-1 5.6 | DAX1 inh confirm inactive | SF1 AF2mut Luc inactive
COc1ccc(CN[C@@H]2CC[C@@]34CCCN3C(=O)CCC[C@H]4C2)cc1OC	none (no result: DAX1 inh-1, DAX1 inh-2)
c1ccc(Cn2cc(CCOCc3ccccn3)c3ccccc32)cc1	ssDAF12 agonist 0.9, DAX1 inh-1 4.9 (no result: DAX1 inh-2) | DAX1 inh confirm inactive | SF1 AF2mut Luc inactive
CN1C(=O)CSc2ccc(NC(=O)N3CCc4ccccc43)cc21	DAX1 inh-1 5.9 | DAX1 inh confirm 6.3 | SF1 AF2mut Luc inactive
O=C(Nc1ccc(CN2CCOCC2)cc1)c1cc2ccccn2n1	DAX1 inh-1 6.2 | DAX1 inh confirm 9.8 | SF1 AF2mut Luc 3.0
COCc1cccc(C2=CC(=O)C[C@H](c3ccc(OC)cc3)C2)c1	none
C/C(=N\NC(=O)c1ccccn1)C12CC3CC(CC(C3)C1)C2	DAX1 inh-1 5.8, hgDAF-12 ag 12.7 | DAX1 inh confirm 5.6 | SF1 AF2mut Luc 3.3
NS(=O)(=O)c1ccc(NC(=O)c2ccc(-c3ccccc3)cc2)cc1	none (no result: DAX1 inh-2)
Cn1cc(/C=C2\SC(=S)N(NC(=O)c3cccc(Cl)c3)C2=O)c2ccccc21	none
Cc1ccc2nsnc2c1NC(=S)NC(=O)c1ccco1	none
Nc1ccccc1Sc1ccc(C(=O)c2ccccc2C(=O)O)cc1[N+](=O)[O-]	none
COc1ccc(-c2ccnc3c(Br)c(C)nn23)cc1	DAX1 inh-1 4.8 | DAX1 inh confirm inactive | SF1 AF2mut Luc inactive
O=C(Nc1cccc(O)c1)c1noc2c1CCc1ccccc1-2	hcDAF-12 act 6.3, DAX1 inh-1 7.0 | DAX1 inh confirm 15.9 | SF1 AF2mut Luc 6.3
CC(C)N(C(=O)[C@H]1C[C@H](CC(=O)NCCN2CCOCC2)C(=O)N2CCc3c([nH]c4ccc(Cl)cc34)[C@]12C)C(C)C	DAX1 inh-1 5.5 | DAX1 inh confirm inactive | SF1 AF2mut Luc inactive
COC(=O)[C@]12C[C@H](CC(=O)NCCc3ccccc3OC)C(=O)N(CCC3=CCCCC3)C1=C[C@H](C(C)C)O[C@@H]2C1CC1	none (no result: DAX1 inh-2)
CCC1CCCCN1C(=O)CCS(=O)(=O)c1ccccc1 (stereo unspecified)	DAX1 inh-1 4.8 | DAX1 inh confirm 4.2 | SF1 AF2mut Luc inactive
CCCC(=O)OC12CCCN(C1)/C(=C/c1ccc(Cl)cc1)C2 (stereo unspecified)	none (no result: DAX1 inh-2)
O=S(=O)(Nc1cccc(-c2ccc(N3CCCCCC3)nn2)c1)c1ccccc1F	DAX1 inh-1 5.8 | DAX1 inh confirm 6.1 | SF1 AF2mut Luc inactive
Cc1ccc(C(=O)Nc2ncccc2O)o1	DAX1 inh-1 6.0 | DAX1 inh confirm 5.4 | SF1 AF2mut Luc inactive
Clc1cccc(-c2nc3c4ccccc4ccn3c2Cc2ccccc2)c1	none (no result: DAX1 inh-2)
FC(F)(F)c1ccccc1Cc1c(-c2cccc(Cl)c2)nc2ccc(Br)cn12	none (no result: DAX1 inh-2)
COc1cccc(C(=O)Nc2nnc(SCC(=O)Nc3ccc(NC(C)=O)cc3)s2)c1	hcDAF-12 act 5.6, DAX1 inh-1 10.2 | DAX1 inh confirm 9.1 | SF1 AF2mut Luc 6.6
CNc1cccc(-c2ccccc2C(C)=O)n1	none (no result: DAX1 inh-2)
COc1ccc(N/C(C)=C/C(=O)c2ccccc2)cc1	none

Screening results from PubChem BioAssay.
